Experimental data published in PubChem BioAssay.
Inconclusive results are not listed. For some of these results: Entries with a potency or affinity are not part of this list. The source made the active and inactive calls. Unless noted, no stated cut-off is given here; in the data, active means parasite load remaining mostly below about 12% (no sharp cut-off); inactive means mostly above about 10%.

Columns and labels:
[1] = target: ATP-dependent translocase ABCB1 (Homo sapiens) (UniProt P08183); assay: P-glycoprotein substrate transport blockade – cell-based (AID 377; in the data active means fluorescence slope change above about 50%); conditions: MDR1-expressing cells, fluorescent substrate accumulation slope; stronger effect = higher value; concentration not given here
[2] = compounds altering viability of human ES cells (AID 493140; call rule not given here;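 further: cells exposed to compounds for four days before counting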); conditions: human embryonic stem cell survival screen; stronger effect = higher value
[3] = P. berghei load reduction in hepatocytes – cell-based, HepG2, luciferase luminescence, HepG2 viability, primary screen (AID 624349);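 further: 100% = mean of DMSO negative control wells on the same plate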; conditions: P. berghei liver stage in HepG2, luciferase luminescence, concentration not given here; parasite load remaining: stronger effect = lower value; viability: measured here: HepG2 viability without parasites
[4] = blockers of polyQ-driven CASP3 activation – cell-based (AID 1583); conditions: polyglutamine-induced caspase-3 activation, cell assay; stronger effect = higher value;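 tested at 10 µM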
[5] = yeast 75Q aggregation reduction – 75Q-TubU reporter (AID 1593); conditions: Yeast 75Q polyglutamine aggregation reporter
[6] = restoration of touch response, mutant HTT neurons – whole organism, C. elegans mechanosensory neurons, N-terminal huntingtin (AID 1599); conditions: C. elegans polyQ-huntingtin mechanosensory neurons, stronger effect = higher value
[7] = blockers of cytochrome c efflux from mitochondria – biochemical, purified mitochondria (AID 1603); conditions: stronger effect = lower value;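 further: mouse liver mitochondria challenged with calcium chloride; signal normalized to the plate average as 100%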
[8] = polyglutamine aggregate formation blockers (AID 1604); conditions: polyglutamine-induced protein aggregation inhibition assay; stronger effect = higher value; tested at 2.5 µM
[9] = glutamate transport activators, MN-1 cells, MN-1 cell line (AID 1612); conditions: MN-1 motor neuron cells, stronger effect = higher value;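 further: tested at 1 µM final; 0% = mean of DMSO vehicle wells on each plate; positive means more glutamate uptake than control and negative means less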
[10] = GFP-Q80 aggregate reduction, neuronal-like cells, cell-based, NGF-treated PC12, GFPQ80 (AID 1614); conditions: PC12 NGF-treated GFP-polyQ80 inclusion reduction;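 further: lower means fewer inclusions and 0 means no inclusions at all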
[11] = 75Q-TubH aggregate inhibition, S. cerevisiae, yeast (AID 1616); conditions: S. cerevisiae 75Q-TubH polyglutamine aggregation suppression; stronger effect = higher value
[12] = target: Mitogen-activated protein kinase 7 (Homo sapiens) (UniProt Q13164); assay: Gal4-ERK5 driven luciferase induction – cell-based, HTS, primary screen (AID 1508626;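 active means luciferase signal above three times the same-plate solvent-only control wells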;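 further: luciferase driven by Gal4-ERK5 fusion binding five Gal4 sites before minimal TATA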); conditions: HeLa Gal4-ERK5 transactivation, 18 h, at 5 µM, stronger effect = higher value
[13] = rescue of PC12 cells from polyQ htt toxicity – LDH release (AID 1610); conditions: PC12 mutant huntingtin toxicity, final LDH at 4 uM, stronger effect = lower value

Sequence of ATP-dependent translocase ABCB1 (Homo sapiens) (P08183 whole entry, looked up): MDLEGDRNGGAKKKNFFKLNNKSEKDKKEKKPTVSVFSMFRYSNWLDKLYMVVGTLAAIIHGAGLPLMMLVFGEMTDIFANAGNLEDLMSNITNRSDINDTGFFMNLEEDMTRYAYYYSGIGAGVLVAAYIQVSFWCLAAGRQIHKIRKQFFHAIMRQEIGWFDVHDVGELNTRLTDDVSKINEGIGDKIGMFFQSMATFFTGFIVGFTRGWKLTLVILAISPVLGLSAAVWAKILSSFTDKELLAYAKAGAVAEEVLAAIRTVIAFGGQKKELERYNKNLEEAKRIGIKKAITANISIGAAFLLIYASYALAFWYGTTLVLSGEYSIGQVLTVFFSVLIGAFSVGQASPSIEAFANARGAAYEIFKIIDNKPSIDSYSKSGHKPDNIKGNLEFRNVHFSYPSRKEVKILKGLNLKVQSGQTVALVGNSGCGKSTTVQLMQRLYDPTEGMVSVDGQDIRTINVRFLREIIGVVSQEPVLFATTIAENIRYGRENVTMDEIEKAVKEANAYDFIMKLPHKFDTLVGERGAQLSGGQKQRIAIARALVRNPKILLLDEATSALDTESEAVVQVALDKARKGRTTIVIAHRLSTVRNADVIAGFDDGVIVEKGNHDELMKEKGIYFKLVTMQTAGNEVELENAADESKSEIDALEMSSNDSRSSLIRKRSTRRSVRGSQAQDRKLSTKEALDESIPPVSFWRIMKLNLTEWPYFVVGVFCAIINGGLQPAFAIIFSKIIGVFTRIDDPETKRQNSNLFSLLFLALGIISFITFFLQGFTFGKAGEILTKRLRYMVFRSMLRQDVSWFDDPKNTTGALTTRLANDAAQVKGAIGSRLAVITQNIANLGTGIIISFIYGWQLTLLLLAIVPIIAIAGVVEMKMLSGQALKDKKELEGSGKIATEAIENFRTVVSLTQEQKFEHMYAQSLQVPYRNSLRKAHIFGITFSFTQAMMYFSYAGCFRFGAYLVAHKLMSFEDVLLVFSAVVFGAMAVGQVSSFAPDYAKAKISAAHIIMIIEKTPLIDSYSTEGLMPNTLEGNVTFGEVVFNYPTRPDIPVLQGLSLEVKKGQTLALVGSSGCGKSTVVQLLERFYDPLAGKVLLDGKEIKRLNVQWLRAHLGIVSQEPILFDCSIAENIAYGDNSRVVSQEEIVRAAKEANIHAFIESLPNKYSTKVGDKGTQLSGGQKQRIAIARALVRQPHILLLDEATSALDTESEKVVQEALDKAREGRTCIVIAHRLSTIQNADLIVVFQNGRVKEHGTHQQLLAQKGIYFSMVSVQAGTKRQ
Sequence of Mitogen-activated protein kinase 7 (Homo sapiens) (Q13164 whole entry, looked up, the tested form may be a part): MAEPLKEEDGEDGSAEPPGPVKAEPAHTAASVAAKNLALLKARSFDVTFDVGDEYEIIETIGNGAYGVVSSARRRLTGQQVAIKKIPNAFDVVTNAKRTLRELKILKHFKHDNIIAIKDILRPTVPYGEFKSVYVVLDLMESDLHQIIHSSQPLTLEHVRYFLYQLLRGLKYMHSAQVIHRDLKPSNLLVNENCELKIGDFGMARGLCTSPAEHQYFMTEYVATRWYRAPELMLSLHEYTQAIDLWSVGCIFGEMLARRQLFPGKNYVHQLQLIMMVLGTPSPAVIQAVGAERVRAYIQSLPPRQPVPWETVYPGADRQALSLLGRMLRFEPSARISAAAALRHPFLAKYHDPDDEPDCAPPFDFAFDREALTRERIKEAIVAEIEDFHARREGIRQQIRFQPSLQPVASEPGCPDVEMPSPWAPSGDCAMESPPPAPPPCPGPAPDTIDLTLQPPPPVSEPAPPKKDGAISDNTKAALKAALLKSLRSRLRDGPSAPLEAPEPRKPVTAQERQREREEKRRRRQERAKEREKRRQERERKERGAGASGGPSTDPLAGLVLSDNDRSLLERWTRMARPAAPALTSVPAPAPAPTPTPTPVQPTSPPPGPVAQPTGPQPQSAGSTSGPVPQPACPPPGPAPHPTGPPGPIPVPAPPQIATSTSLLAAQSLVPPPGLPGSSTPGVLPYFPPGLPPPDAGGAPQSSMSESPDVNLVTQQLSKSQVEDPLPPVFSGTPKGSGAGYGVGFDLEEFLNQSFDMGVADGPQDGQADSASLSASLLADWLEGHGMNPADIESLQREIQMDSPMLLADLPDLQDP

SMILES	fluorescence slope change [1]	survival [2]	parasite load remaining [3]	viability [3] [%]	inhibition [4] [%]	score [5]	rescue above control [6]	cytochrome c release ratio [7]	inhibition of aggregation [8] [%]	glutamate uptake change [9] [%]	inclusion score [10]	aggregation suppression score [11]	luciferase signal [12]	normalised LDH release [13]
C[N+]1([O-])[C@@H]2CC[C@H]1CC(OC(=O)C(CO)c1ccccc1)C2 (some centres not stated)	74.3% (active)	35.2 (inactive)	113% (inactive)	87.7	–	–	–	–	–	–	–	–	–	–
CN1C2CCC1C(C(=O)O)C(OC(=O)c1ccccc1)C2 (configuration not stated)	–	–	–	–	-11.5	0.85	-9.16	1.03	41.5	-21	2	1.17	–	–
O=c1ccc2cc(O[C@H]3O[C@H](CO)[C@@H](O)[C@H](O)[C@H]3O)c(O)cc2o1	–	–	–	–	-25.3	0.99	-9.34	0.66	56.9	21.7	2	0.763	–	–
ClC1=C(Cl)C2(Cl)C3C4CC(C5OC45)C3C1(Cl)C2(Cl)Cl (configuration not stated)	–	–	–	–	8.56	0	3.84	1.81	72.4	-23.9	–	0.719	–	–
CN1C(=O)CN=C(c2ccccc2F)c2cc([N+](=O)[O-])ccc21	–	–	–	–	9.27	0.97	-7.57	0.83	22.4	-1.18	2	0.965	–	–
CC(=O)OC1CCC2(C)C(CCC3C2CCC2(C)C(C4=CC(=O)OC4)C(OC(C)=O)CC32O)C1 (configuration not stated)	–	–	–	–	–	–	–	–	–	–	–	–	16 AU (inactive)	–
CC[C@H]1C(=O)OC[C@@H]1Cc1cncn1C	–	–	76.7% (inactive)	70.2	–	–	–	–	–	–	–	–	84 AU (inactive)	–
CN1C2CC(OC(=O)[C@H](CO)c3ccccc3)C[C@H]1CC2O (some centres not stated)	–	–	–	–	17.4	1.3	-1.97	0.75	83.9	4.44	2	1.3	–	–
CN1CC[C@]23c4c5ccc(O)c4O[C@H]2[C@H](O)C=CC3[C@H]1C5 (some centres not stated)	–	–	–	–	2.86	1.09	-1.93	1.03	32	6.58	2	1.13	–	–
CC(N)Cc1ccccc1 (configuration not stated)	–	–	–	–	18	0.93	-1.93	0.82	10.2	31.4	2	0.923	–	–
O=C1Nc2ccc(Cl)cc2C(c2ccccc2)=NC1O (configuration not stated)	–	–	–	–	-2.46	1.01	-7.17	1.14	32	0.27	–	0.898	–	–
CCOC(=O)C1C(OC(=O)c2ccccc2)CC2CCC1N2C (configuration not stated)	–	–	–	–	4.42	1.01	-8	0.89	44.2	-24.3	2	1.45	–	–
CNC1(c2ccccc2Cl)CCCCC1=O (configuration not stated)	–	–	–	–	12.3	1.43	-2.24	1.27	3.17	-3.45	2	1.36	–	–
CCCCCc1cc(O)c2c(c1)OC(C)(C)c1ccc(C)cc1-2	–	–	–	–	29.1	-1.59	9.18	1.94	-2.04	-26.4	–	-0.155	–	0.953
CCNC(C)Cc1cccc(C(F)(F)F)c1 (configuration not stated)	23.3% (inactive)	–	–	–	-12	1.17	-3.67	0.91	15.7	-14.9	2	1.24	–	–
CC[C@H]1C(=O)OC[C@@H]1Cc1cccn1C	–	–	–	–	-1.44	1.44	2.37	0.94	42.5	10.3	2	1.24	–	–
CCC1(CCC(C)C)C(=O)NC(=O)NC1=O	–	–	–	–	6.77	1.7	0.92	0.96	40.1	-7.2	2	1.35	–	–
CC[C@@H]1[C@@H](O)N2C3C[C@H]1C1C(O)[C@]4(C[C@@H]12)c1ccccc1N(C)[C@@H]34 (some centres not stated)	–	–	–	–	7.74	0.91	-2.66	0.89	-46.3	-1.35	2	1.31	–	–
